Screening results (PubChem BioAssay)
Most compounds without a hit are left out; they make up all but 4.7% or so of the library.
D1 antagonist: antagonists of human D1 dopamine receptor. activity change, negative = inhibition, % at 10 µM. 3.2% of 360,000 active. HEK293 TREx D1 cells, calcium flux, dopamine EC80; hits give low values; in the data active = activity change below about -30%
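After overnight tetracycline induction at 30 C, force-coupled D1 HEK293 cells took up a no-wash calcium dye at room temperature. Compounds were added and monitored 180 s, and the response to EC80 dopamine was then recorded.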
D1 potentiator: human D1 dopamine receptor positive modulation; P21728; HEK293 TREx D1 cells, calcium flux, dopamine EC20 potentiation; potentiation, % at 10 µM; 0.036% of 360,000 active; AID 504651; in the data active = potentiation above about 30%
D1 ag: agonists of human D1 dopamine receptor; 1% of 360,000 active; activation, % at 2 µM; HEK293 T-REx D1 cells, calcium flux, agonist mode; AID 504660; P21728
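Inducible HEK293 T-REx D1 cells, force-coupled to calcium signalling, were plated at 4000 cells/well with tetracycline and held overnight at 30 C. After no-wash calcium dye loading, compound-evoked calcium rise over 180 s flagged agonists.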
TRHR agonist-1: agonists of human TRH receptor | P34981 | TRHR cells, calcium flux fluo-8, FDSS agonist mode | activation, % at 2 µM | 0.18% of 360,000 active | AID 493084
Target sequence (P34981 whole entry, looked up): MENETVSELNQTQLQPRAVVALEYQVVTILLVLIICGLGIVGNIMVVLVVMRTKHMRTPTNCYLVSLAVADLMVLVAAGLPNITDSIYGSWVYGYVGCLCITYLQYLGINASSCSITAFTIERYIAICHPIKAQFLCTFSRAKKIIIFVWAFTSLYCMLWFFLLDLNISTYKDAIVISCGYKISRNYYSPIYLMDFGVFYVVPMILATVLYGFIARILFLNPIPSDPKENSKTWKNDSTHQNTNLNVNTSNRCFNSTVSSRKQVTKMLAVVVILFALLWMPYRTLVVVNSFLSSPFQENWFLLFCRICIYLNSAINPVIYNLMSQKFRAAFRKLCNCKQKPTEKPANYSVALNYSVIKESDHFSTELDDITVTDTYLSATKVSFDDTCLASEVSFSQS
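In this calcium-flux screen, cells bearing human TRHR are dye-loaded with fluo-8, baselined for 10 cycles, then exposed to library compounds; positive kinetic calcium responses during the agonist phase mark hits, with TRH as control.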
TRHR enhancer-1: TRH receptor (human) allosteric enhancement; P34981; TRHR cells, fluo-8 calcium fluorescence, EC20 TRH enhancement; AID 493056; 0.66% of 360,000 active; enhancement, % at 2 µM; in the data active = enhancement above about 30%
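Enhancer read-out: after compound pinning and an initial kinetic agonist-mode read, an EC20 of TRH (10 nM final) was injected and fluo-8 calcium signal (Ex 480/Em 530) followed at 1 s/cycle for 100 cycles in TRHR-expressing cells.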
TRHR enhancer-2: human TRH receptor allosteric enhancement confirmation. shares compounds with TRHR enhancer-1. TRH receptor cell assay, enhancer confirmation qHTS. activity change, negative = inhibition, % at 46.1 µM. 970 tested, under 10 active; active = well fitted curve in the direction sought with a large enough effect; inconclusive = small, poorly fitted or top-dose-only effect, or another doubt; inactive = no such curve, though single readings can be large; an effect the other way counts as inactive or inconclusive;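 note: compound effect scored on response to added TRH at EC20 of 10 nM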
TRHR agonist-2: confirmation of human TRH receptor agonists; Potency, µM (highest dose often 46.1 µM), usual class: activators; AID 493078; 8% of 970 active; shares compounds with TRHR enhancer-1; TRHR-expressing cells, agonist activation read-out; active = well fitted curve in the direction sought with a large enough effect; inconclusive = small, poorly fitted or top-dose-only effect, or another doubt; inactive = no such curve, though single readings can be large; an effect the other way counts as inactive or inconclusive; note: nearly all actives have a fitted effect of over 75% in size
Each line names hits and unclear results; the compound was inactive in the other large screens (follow-up assays come after a bar, where shown). Cut-off read from the data, not from the text of the source, unless noted: active = activation above about 30%; inactive = the rest.

CC(C)(O)CNC(=O)Nc1ccc(Cl)c(Cl)c1	none
COc1cc(OC)c(NC(=O)C2CCN(S(=O)(=O)c3c(C)noc3/C=C/c3c(C)cc(C)cc3C)CC2)cc1Cl	none
O=C(COC(=O)c1c2c(nc3ccccc13)/C(=C/c1cccc([N+](=O)[O-])c1)CCC2)NC1CCS(=O)(=O)C1 (stereo not given)	TRHR enhancer-1 42.5 | TRHR enhancer-2 inactive | TRHR agonist-2 inactive
O=C(O)CCCC(=O)Nc1ccc(Br)cc1	none
CCN(CCNC(=O)C1CCCN(Cc2nc(-c3ccc(OC)cc3)oc2C)C1)c1ccccc1 (stereo not given)	none
COc1cccc(C2c3[nH]c4ccccc4c3CCN2Cc2cnn(C)c2)c1 (stereo not given)	TRHR enhancer-1 61.4 | TRHR enhancer-2 inactive | TRHR agonist-2 inconclusive
Cn1c(C(=O)N2CCC(C(N)=O)CC2)cc2cc(Cl)ccc21	TRHR enhancer-1 57 | TRHR enhancer-2 inactive | TRHR agonist-2 inactive
O=S(=O)(NCCC1=CCCCC1)c1ccccc1Br	none
Cn1c(O)c(/C=N/NC(=O)c2cc3ccccc3cc2O)c2ccccc21	D1 ag 146.5, TRHR agonist-1 45.7 (no result: D1 potentiator) | TRHR enhancer-2 inactive | TRHR agonist-2 13µM
CCCN1C(=O)c2ccccc2NC1c1ccc(Cl)c(Cl)c1 (stereo not given)	TRHR enhancer-1 74.4 | TRHR enhancer-2 inactive | TRHR agonist-2 inactive
COc1ccc(NC2CCCN(C(=O)CSc3ccncc3)C2)cc1 (stereo not given)	TRHR enhancer-1 83 | TRHR enhancer-2 inactive | TRHR agonist-2 inactive
NS(=O)(=O)c1ccc(NC(=O)COC(=O)c2cn(-c3ccccc3)nc2-c2ccc(F)cc2)cc1	TRHR enhancer-1 45 | TRHR enhancer-2 inactive | TRHR agonist-2 inconclusive
CCN(CC)S(=O)(=O)c1cccc(C(=O)N/N=C(\C)c2ccc(O)cc2O)c1	none | TRHR enhancer-2 inactive | TRHR agonist-2 inconclusive
CCn1ccnc1[C@@H]1C[C@H]2CN(Cc3ccccc3OC)C(=O)[C@]23CCCN13	TRHR enhancer-1 46 | TRHR enhancer-2 inactive | TRHR agonist-2 inactive
COc1ccc([N+](=O)[O-])cc1NC(=O)c1cn(-c2ccc(Cl)cc2)c(=O)c2ccccc12	TRHR enhancer-1 71.7 | TRHR enhancer-2 inconclusive | TRHR agonist-2 inactive
COC(=O)C(NC(=O)C(C)NC(=O)OCc1ccccc1)C(C)C (stereo not given)	none
CC(CCc1ccccc1)NC(=O)c1cccc([N+](=O)[O-])c1 (stereo not given)	none
COc1nc(N2CCOCC2)nc(C)c1[N+](=O)[O-]	none
Cc1ccc(NC(=O)CCOc2ccccc2)c(C)c1	none
CCc1nc(Nc2ccncc2)c2oc3ccccc3c2n1	TRHR enhancer-1 47 | TRHR enhancer-2 inactive | TRHR agonist-2 inactive
CC(=O)N1N=C(c2ccc(Cl)cc2)OC1c1ccc(C(C)C)cc1 (stereo not given)	none
CN1CCN(NC(=O)NC2CCCCC2)CC1	D1 antagonist -39.0, TRHR enhancer-1 41.1 | TRHR enhancer-2 inactive | TRHR agonist-2 inactive
Cc1ccc(N2CCN(C(=O)c3cc(C(=O)c4ccccc4C)c[nH]3)CC2)c(C)c1	TRHR enhancer-1 86 (no result: D1 potentiator) | TRHR enhancer-2 inactive | TRHR agonist-2 inactive
COc1ccc(NC(=O)CCCc2nnc3n(CCC(C)C)c(=O)c4sccc4n23)cc1Cl	none
COc1ccccc1N1CCN(C(=O)CSc2nc3ccccc3nc2N2CCC(C)CC2)CC1	TRHR enhancer-1 54 | TRHR enhancer-2 inactive | TRHR agonist-2 inactive
CCOC(=O)c1cccc(NC(=O)Cn2ncc3c4ccccc4n(Cc4ccccc4)c3c2=O)c1	none
Cc1ccc(Cl)cc1NC(=O)c1cc(-c2ccc3c(c2)OCCO3)on1	none
